The values below come from PubChem BioAssay.

Structures are written as SMILES. Active and inactive are the calls of the source.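 Rule for the calls: active = mean z-score across replicates of 1.96 or higher in either the MELAS or the Rieske mutant cell line; inactive = the rest.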

A short description of one experiment: survival rescue of mitochondrial mutant cells in low glucose, primary screen, MELAS cybrids, Rieske KO mouse fibroblasts, CellTiter-Glo (AID 1508586).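 Note: test concentration not given here; z relative to plate mean and SD of compound and empty wells.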 The settings on record: MELAS cybrid survival, CellTiter-Glo 48 h, stronger effect = higher value. On the technique in general: In ATP-based viability assays light output follows the ATP content of the culture.
Consider `Cc1cccc(Oc2nccc(-c3c(-c4ccc(F)cc4)ncn3C3CCNCC3)n2)c1C`, for which the z-score was -0.134 (inactive).
Regarding `COc1cc2ncn(-c3cc(OCc4ccccc4C(F)(F)F)c(C(N)=O)s3)c2cc1OC`, the z-score was -0.422 (inactive).
For the compound `CC(C)(C)c1ccc(Oc2nccc(-c3c(-c4ccc(F)cc4)ncn3C3CCNCC3)n2)cc1`, the z-score is -0.424 (inactive).
Take `COc1cc2ncn(-c3cc(O[C@@H](C)c4ccccc4Cl)c(C(N)=O)s3)c2cc1OC`: the z-score was -0.552 (inactive).
As to `COc1ccccc1C1=C(Nc2ccccc2)C(=O)NC1=O`, the z-score is -1.08 (inactive).
The same measure, in the same setting: next, `O=C1NC(=O)C(c2ccccc2)=C1Nc1ccccc1`: -0.614 (inactive).
As for `COc1cc(Nc2ncc(-c3ccccc3)o2)cc(OC)c1OC`, the z-score was 1.37 (inactive).
Take `CS(=O)(=O)CCNCc1ccc(-c2ccc3ncnc(Nc4ccc(OCc5ccccc5)c(Cl)c4)c3c2)o1`: the z-score was -0.588 (inactive).

The same experiment, now with this note: Rieske KO mouse fibroblast survival, CellTiter-Glo 72 h.
`Cc1cccc(Oc2nccc(-c3c(-c4ccc(F)cc4)ncn3C3CCNCC3)n2)c1C` returned a z-score of -0.269.
For the compound `COc1cc2ncn(-c3cc(OCc4ccccc4C(F)(F)F)c(C(N)=O)s3)c2cc1OC`, the z-score is -0.574.
`CC(C)(C)c1ccc(Oc2nccc(-c3c(-c4ccc(F)cc4)ncn3C3CCNCC3)n2)cc1` yielded a z-score of 0.0471.
For the compound `COc1cc2ncn(-c3cc(O[C@@H](C)c4ccccc4Cl)c(C(N)=O)s3)c2cc1OC`, the z-score amounted to 0.815.
As for `COc1ccccc1C1=C(Nc2ccccc2)C(=O)NC1=O`, the z-score was -0.271.
Take `O=C1NC(=O)C(c2ccccc2)=C1Nc1ccccc1`: the z-score is -0.425.
The same measure, in the same setting: in the case of `COc1cc(Nc2ncc(-c3ccccc3)o2)cc(OC)c1OC` it was -0.275; in that of `CS(=O)(=O)CCNCc1ccc(-c2ccc3ncnc(Nc4ccc(OCc5ccccc5)c(Cl)c4)c3c2)o1`, -0.304.
